Calls of active or inactive are those of the source. How the source made its calls: active means hit-call score of the fitted dose curve at least 0.9, where 1 is the maximum; inactive means score below 0.9.
Target: human Serotonin Transporter (SET), SLC6A4 (gene 6532) (UniProt P31645)
Assay: ERF_FR_TR_hSLC6A4: Eurofins (ERF) Radioligand Binding LeadHunter Assay for human Serotonin Transporter (SET) human Agonism
Protocol: ERF_FR_TR_hSLC6A4 is a biochemical, single-readout assay that uses extracted gene-proteins in a cell-free assay. Measurements were taken 1 hour after chemical dosing in a 96-well plate. See SET Human Serotonin Transporter Binding (Antagonist Radioligand) Assay, Cerep.ERF_FR_TR_hSLC6A4 is an assay component calculated from the ERF_FR_TR_hSLC6A4 assay. It is designed to measure radioligand binding using a type of binding reporter as detected by scintillation counting with radiometry technology.Data from the assay component ERF_FR_TR_hSLC6A4 was analyzed at the assay endpoint, ERF_FR_TR_hSLC6A4, in the positive analysis fitting direction relative to DMSO as the negative control and baseline of activity. Using a type of binding reporter, loss-of-signal activity can be used to understand changes in enzymatic activity as they relate to gene SLC6A4. To generalize the intended target to other relatable targets, this assay endpoint is annotated to the transporter intended target family, where the subfamily is SLC6 / Monoamine.
Human recombinant serotonin transporter expressed in human HEK-293 cells are used in modified Tris-HCl buffer pH 7.4. A 2 ug aliquot is incubated with 0.4 nM [3H]Paroxetine for 60 minutes at 25C. Non-specific binding is estimated in the presence of 10 uM imipramine. Transporters are filtered and washed. The filters are then counted to determine [3H]Paroxetine specifically bound. Compounds are screened at 10 uM. Membrane protein may change from lot to lot; the concentration used will be adjusted if necessary.

Chain of human Serotonin Transporter (SET), SLC6A4 (gene 6532) (P31645 whole entry, looked up): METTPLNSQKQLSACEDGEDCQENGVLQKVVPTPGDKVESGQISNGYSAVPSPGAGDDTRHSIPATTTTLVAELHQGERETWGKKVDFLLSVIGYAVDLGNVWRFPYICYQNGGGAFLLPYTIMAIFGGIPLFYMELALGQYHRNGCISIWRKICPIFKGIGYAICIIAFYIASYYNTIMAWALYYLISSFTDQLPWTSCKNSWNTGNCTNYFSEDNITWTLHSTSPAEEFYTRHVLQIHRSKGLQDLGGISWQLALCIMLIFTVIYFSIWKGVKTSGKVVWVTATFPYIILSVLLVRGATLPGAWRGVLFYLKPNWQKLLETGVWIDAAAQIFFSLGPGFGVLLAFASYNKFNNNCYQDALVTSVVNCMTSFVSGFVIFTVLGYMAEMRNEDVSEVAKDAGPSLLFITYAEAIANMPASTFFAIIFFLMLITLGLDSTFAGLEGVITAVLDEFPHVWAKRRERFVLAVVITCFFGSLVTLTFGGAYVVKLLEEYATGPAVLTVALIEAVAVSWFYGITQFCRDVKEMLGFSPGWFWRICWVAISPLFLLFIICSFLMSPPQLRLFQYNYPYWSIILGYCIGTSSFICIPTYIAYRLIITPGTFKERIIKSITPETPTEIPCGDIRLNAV

Structure (SMILES) | AC50 | outcome
O=C(/C=C/c1ccc(O)cc1)CC(=O)/C=C/c1ccc(O)cc1 | 3.2 µM (active) | 
COc1cc(/C=C/C(=O)CC(=O)/C=C/c2ccc(O)c(OC)c2)ccc1O | 2.12 µM (active) | 
CCCCC[C@H](O)CC(=O)CCc1ccc(O)c(OC)c1 |  | inactive

— PubChem BioAssay AID2284203 (EPA ToxCast)
